PubChem BioAssay (Tox21)
Records with an inconclusive call do not appear. Calls of active or inactive are those of the source. Unless noted, the call rests on the fitted dose curve; in most records, active means well fitted curve in the direction sought with a large enough effect in the repeat runs; inconclusive means weak or mixed curves; inactive means no such curve, though single readings can be large; an effect the other way counts as inactive or inconclusive.

What was measured:
[1] = biological target: Progesterone receptor (Homo sapiens) (UniProt P06401); assay: qHTS assay to identify small molecule agonists of the progesterone receptor (PR) signaling pathway (AID 1346784; calls by dose curve; further: nearly all actives have a fitted effect of over 30% in size; further: potency means the concentration at half of the fitted maximal effect)
Procedure, shortened: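 Using charcoal-stripped serum (2%) to limit endogenous steroids, PR-UAS-bla HEK 293T cells received compounds for 16 hr at 37C after 6 hr plating; beta-lactamase FRET fluorescence was recorded following 2 hr substrate loading at room temperature.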

[2] = biological target: Progesterone receptor (Homo sapiens) (UniProt P06401); assay: qHTS assay to identify small molecule antagonists of the progesterone receptor (PR) signaling pathway (AID 1346795; active means well fitted inhibition curve with a large enough effect in the signal ratio in the repeat runs, not every such curve was filed as active; the % refers to the signal ratio; further: potency means the concentration at half of the fitted maximal effect)
Procedure, shortened: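 Inhibition of R5020-induced (1 nM final) beta-lactamase reporter signal in PR-UAS-bla HEK293T cells was scored by FRET fluorescence after overnight (16 hr) compound treatment.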

[3] = qHTS assay to identify small molecule antagonists of the progesterone receptor (PR) signaling pathway - cell viability counter screen (AID 1346798); further: series mostly up to about 92 µM; nearly all actives have a fitted effect of over 50% in size
Procedure, shortened: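 ATP content as viability readout: CellTiter-Glo luminescence, 30 min room temperature, in PR-UAS-bla HEK293T cells after 16 hr compound/R5020 treatment at 37C and 5% CO2.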

[4] = qHTS assay to identify small molecule agonists of the progesterone receptor (PR) signaling pathway - cell viability counter screen (AID 1346799; calls by dose curve; further: nearly all actives have a fitted effect of over 45% in size)
Procedure, shortened: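 Cytotoxicity in PR-bla HEK293T cells: 16 h compound, 37C; CellTiter-Glo added post-FRET read; luminescence after 30 min RT.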

[5] = qHTS assay to identify small molecule antagonists of the TGF-beta/Smad signaling pathway - cell viability counter screen (AID 1346824); further: nearly all actives have a fitted effect of over 50% in size
Procedure, shortened: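 SBE-bla HEK 293T cells were plated overnight at 37 C, then given compounds in DMSO plus TGF-beta1 (added as 0.25 ng/mL solution) for 5 hr. After the bla read, CellTiter-Glo was added to the same wells and luminescence read after 30 min at room temperature.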

[6] = qHTS assay to identify small molecule agonists of the TGF-beta/Smad signaling pathway - cell viability counter screen (AID 1346829); further: top concentration of the series differs between compounds; nearly all actives have a fitted effect of over 45% in size
Procedure, shortened: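 SBE-bla HEK 293T cells plated overnight, compound exposure 5 hr at 37 C. Viability read in the same wells by CellTiter-Glo luminescence after 30 min at room temperature, following the beta-lactamase read.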

[7] = qHTS assay to identify small molecule agonists of the TGF-beta/Smad signaling pathway (AID 1346859; active means well fitted activation curve with a large enough effect in the signal ratio in the repeat runs, not every such curve was filed as active; the % refers to the signal ratio; further: series mostly up to about 77 µM)
Procedure, shortened: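 Stable Smad binding element-beta-lactamase HEK 293T cells; 5 hr compound exposure at 37 C under 5% CO2; 2 hr room-temperature substrate step; fluorescence excited at 405 nm, collected at 460 nm and 530 nm.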

[8] = biological target: Thyrotropin-releasing hormone receptor (Homo sapiens) (UniProt P34981); assay: qHTS assay to identify small molecule antagonists of the thyrotropin-releasing hormone receptor (TRHR) signaling pathway (AID 1346877; active means well fitted inhibition curve with a large enough effect in the repeat runs, not every such curve was filed as active; further: series mostly up to about 51 µM)
Procedure, shortened: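 Calcium signal in dye-loaded TRHR/HEK293 cells; compounds added 5 min before TRH (1 nM final); fluorescence monitored 3 min at 1 s steps.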

[9] = biological target: Thyrotropin-releasing hormone receptor (Homo sapiens) (UniProt P34981); assay: qHTS assay to identify small molecule agonists of the thyrotropin-releasing hormone receptor (TRHR) signaling pathway (AID 1346891; calls by dose curve;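 further: HEK293 cells expressing TRHR with calcium dye readout; series mostly up to about 58 µM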)
Procedure, shortened: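 In 1536-format, 1500 TRHR-Hek293 cells per well grew 18 h, took up calcium dye for 2 h at 37 °C, received compound, and were read kinetically; 15-point titrations, triplicates.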

[10] = Human pregnane X receptor (PXR) small molecule agonists, qHTS cell viability counter screen (AID 1346977); further: nearly all actives have a fitted effect of over 50% in size; further: potency means the concentration at half of the fitted maximal effect
Procedure, shortened: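 Readout is CellTiter-Fluor fluorescence from PXR-Luc HepG2 cells. Plated cells rested 5hr, then were treated with compounds for 24hr at 37C and 5% CO2, with reagent present during the last hour.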
On the % scale 0 is the no-effect control and ±100 the full control effect.

Progesterone receptor (Homo sapiens), sequence (P06401 whole entry, looked up): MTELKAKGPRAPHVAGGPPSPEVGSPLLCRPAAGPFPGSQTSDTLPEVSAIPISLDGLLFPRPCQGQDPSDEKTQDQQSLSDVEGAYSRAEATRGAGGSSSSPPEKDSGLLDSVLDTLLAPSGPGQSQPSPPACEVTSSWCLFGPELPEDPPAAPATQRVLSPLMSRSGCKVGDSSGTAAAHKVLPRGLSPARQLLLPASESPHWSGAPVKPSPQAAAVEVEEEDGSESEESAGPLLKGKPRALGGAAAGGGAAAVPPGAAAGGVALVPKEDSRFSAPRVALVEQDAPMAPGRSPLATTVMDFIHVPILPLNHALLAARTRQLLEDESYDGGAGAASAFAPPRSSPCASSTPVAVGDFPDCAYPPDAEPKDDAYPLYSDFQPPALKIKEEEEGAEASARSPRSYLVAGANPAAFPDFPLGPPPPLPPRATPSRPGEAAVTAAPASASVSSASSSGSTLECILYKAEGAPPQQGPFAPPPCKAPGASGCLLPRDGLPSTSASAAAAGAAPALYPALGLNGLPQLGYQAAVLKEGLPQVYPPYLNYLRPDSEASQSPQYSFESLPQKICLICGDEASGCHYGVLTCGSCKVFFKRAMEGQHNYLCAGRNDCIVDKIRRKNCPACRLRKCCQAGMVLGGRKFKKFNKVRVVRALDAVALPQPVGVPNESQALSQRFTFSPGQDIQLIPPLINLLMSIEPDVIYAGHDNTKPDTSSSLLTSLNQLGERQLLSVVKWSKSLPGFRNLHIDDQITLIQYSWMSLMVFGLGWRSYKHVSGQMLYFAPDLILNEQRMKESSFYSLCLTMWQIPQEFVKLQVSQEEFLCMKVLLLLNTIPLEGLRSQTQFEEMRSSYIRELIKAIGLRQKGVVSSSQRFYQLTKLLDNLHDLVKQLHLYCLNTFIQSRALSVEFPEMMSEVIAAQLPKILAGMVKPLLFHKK
Thyrotropin-releasing hormone receptor (Homo sapiens), sequence (P34981 whole entry, looked up): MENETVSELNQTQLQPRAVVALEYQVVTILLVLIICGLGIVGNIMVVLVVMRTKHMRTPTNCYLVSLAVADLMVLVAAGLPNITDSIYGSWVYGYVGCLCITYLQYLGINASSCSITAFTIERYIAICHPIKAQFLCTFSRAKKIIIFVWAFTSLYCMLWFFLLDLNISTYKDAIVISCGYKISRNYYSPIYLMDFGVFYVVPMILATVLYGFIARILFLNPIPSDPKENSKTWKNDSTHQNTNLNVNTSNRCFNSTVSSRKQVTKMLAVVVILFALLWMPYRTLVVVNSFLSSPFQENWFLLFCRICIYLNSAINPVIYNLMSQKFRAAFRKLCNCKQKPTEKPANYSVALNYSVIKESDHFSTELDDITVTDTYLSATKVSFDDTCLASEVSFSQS

Cc1c(C(=O)NCCO)[n+](=O)c2ccccc2n1[O-]
inactive: Potency [1] | Potency [2] | Potency [3] | Potency [4] | outcome [5] | outcome [6] | outcome [7] | outcome [8] | Potency [9]

CC1=NN(c2cc(Cl)c(S(=O)(=O)O)cc2Cl)C(=O)C1N=Nc1ccc(S(=O)(=O)O)cc1 (stereo unspecified)
inactive: Potency [1] | Potency [2] | Potency [3] | Potency [4] | outcome [5] | outcome [6] | outcome [7] | outcome [8] | Potency [9]
active: Potency [10] 54.5 µM

CCCCN1C[C@H](O)[C@@H](O)[C@H](O)[C@H]1CO
inactive: Potency [1] | Potency [2] | Potency [3] | Potency [4] | outcome [5] | outcome [6] | outcome [7] | outcome [8] | Potency [9] | Potency [10]

C1CCOC1
inactive: Potency [1] | Potency [2] | Potency [3] | Potency [4] | outcome [5] | outcome [6] | outcome [7] | outcome [8] | Potency [9] | Potency [10]

CO[C@@]1(NC(=O)CSCC#N)C(=O)N2C(C(=O)O)=C(CSc3nnnn3C)CS[C@@H]21
inactive: Potency [1] | Potency [2] | Potency [3] | Potency [4] | outcome [5] | outcome [6] | outcome [7] | outcome [8] | Potency [9] | Potency [10]

O=c1oc2c(O)c(O)cc3c(=O)oc4c(O)c(O)cc1c4c23
inactive: activation [1] -0.0631% [at 19 µM] | activity change, negative = inhibition [2] 7.58% [at 18.9 µM] | Potency [3] | activity change, negative = cytotoxicity [4] -1.25% [at 19 µM] | viability change, negative = cytotoxic [5] -7.88% [at 15.8 µM] | activity change, negative = cytotoxicity [6] 10.9% [at 15.8 µM] | activation [7] 5.13% [at 15.8 µM] | activity, negative = inhibition [8] 1.88% [at 10.5 µM] | activation [9] 0.184% [at 11.8 µM] | activity change, negative = cytotoxicity [10] 4.42% [at 19 µM]

CC(=O)Oc1cc(C(C)C)c(OCCN(C)C)cc1C
inactive: Potency [1] | Potency [2] | Potency [3] | Potency [4] | outcome [5] | outcome [6] | outcome [7] | outcome [8] | Potency [9] | Potency [10]

CCOc1ccc2nc(N)sc2c1
active: Potency [2] 60.6 µM
inactive: Potency [1] | Potency [3] | Potency [4] | outcome [5] | outcome [6] | outcome [7] | outcome [8] | Potency [9] | Potency [10]

CCCCNCCCC
inactive: Potency [1] | Potency [2] | Potency [3] | Potency [4] | outcome [5] | outcome [6] | outcome [7] | outcome [8] | Potency [9] | Potency [10]

CN1CCN(C2=Nc3ccccc3Oc3ccc(Cl)cc32)CC1
active: Potency [2] 26.6 µM
inactive: Potency [1] | Potency [3] | Potency [4] | outcome [5] | outcome [6]

CC(C)C(=O)OC/C=C/c1ccccc1
inactive: Potency [1] | Potency [2] | Potency [3] | Potency [4] | outcome [5] | outcome [6] | outcome [7] | outcome [8] | Potency [9]

CCN1CC(CCN2CCOCC2)C(c2ccccc2)(c2ccccc2)C1=O (stereo unspecified)
inactive: Potency [1] | Potency [2] | Potency [3] | Potency [4] | outcome [5] | outcome [6] | outcome [7] | outcome [8] | Potency [9] | Potency [10]

CC(C)NCC(O)COc1ccc(CCOCC2CC2)cc1 (stereo unspecified)
inactive: Potency [1] | Potency [2] | Potency [3] | Potency [4] | outcome [5] | outcome [6]

CC(=O)Nc1ccc(C)c(Cl)c1
inactive: Potency [1] | Potency [2] | Potency [3] | Potency [4] | outcome [5] | outcome [6] | outcome [7] | outcome [8] | Potency [9] | Potency [10]

C[C@@H]1CN(c2c(F)c(N)c3c(=O)c(C(=O)O)cn(C4CC4)c3c2F)C[C@H](C)N1
inactive: activation [1] 3.14% [at 19 µM] | activity change, negative = inhibition [2] 8.12% [at 18.9 µM] | Potency [3] | activity change, negative = cytotoxicity [4] 4.97% [at 19 µM] | viability change, negative = cytotoxic [5] 4.43% [at 15.8 µM] | activation [7] 1.17% [at 15.8 µM] | activity, negative = inhibition [8] 0.314% [at 10.5 µM] | activation [9] -0.407% [at 11.8 µM] | activity change, negative = cytotoxicity [10] 5.72% [at 19 µM]

C=CC(C)(O)CC/C=C(\C)CCC=C(C)C (stereo unspecified)
inactive: Potency [1] | Potency [2] | Potency [3] | Potency [4] | outcome [5] | outcome [6] | outcome [8] | Potency [9] | Potency [10]

COc1cc(C)ccc1C(C)C
inactive: Potency [1] | Potency [2] | Potency [3] | Potency [4] | outcome [5] | outcome [6] | outcome [8] | Potency [9]

CCCCC(CC)COC(=O)COc1cc(Cl)c(Cl)cc1Cl (stereo unspecified)
inactive: Potency [1] | Potency [2] | Potency [3] | Potency [4] | outcome [5] | outcome [7] | outcome [8] | Potency [9] | Potency [10]

NC1=NCC2c3ccccc3Cc3ccccc3N12 (stereo unspecified)
inactive: Potency [1] | Potency [2] | Potency [3] | Potency [4] | outcome [5] | outcome [6] | outcome [8] | Potency [9] | Potency [10]

CCOC(=O)CS
active: Potency [1] 3.15 µM
inactive: Potency [2] | Potency [3] | Potency [4] | outcome [5] | outcome [6] | outcome [7] | outcome [8] | Potency [9] | Potency [10]

CCOc1ccc(NS(=O)(=O)c2ccc(N)cc2)nn1
inactive: Potency [1] | Potency [2] | Potency [3] | Potency [4] | outcome [5] | outcome [7]

CC(=O)N(CC(O)CN(C(C)=O)c1c(I)c(C(=O)NCC(O)CO)c(I)c(C(=O)NCC(O)CO)c1I)c1c(I)c(C(=O)NCC(O)CO)c(I)c(C(=O)NCC(O)CO)c1I (stereo unspecified)
inactive: Potency [1] | Potency [2] | Potency [3] | Potency [4] | outcome [5] | outcome [7] | outcome [8] | Potency [9] | Potency [10]

Cc1c(N)cccc1N
inactive: Potency [1] | Potency [2] | Potency [3] | Potency [4] | outcome [5] | outcome [6] | outcome [8] | Potency [9]

CCCS(=O)c1ccc2nc(NC(=O)OC)[nH]c2c1 (stereo unspecified)
inactive: Potency [1] | Potency [2] | Potency [3] | Potency [4] | outcome [5] | outcome [6] | outcome [7] | outcome [8] | Potency [9] | Potency [10]

CC1=C(CC(=O)O)c2cc(F)ccc2/C1=C\c1ccc(S(C)(=O)=O)cc1
inactive: Potency [1] | Potency [2] | Potency [3] | Potency [4] | outcome [5] | outcome [6] | outcome [8] | Potency [9] | Potency [10]
